Screens deposited in PubChem by National Center for Advancing Translational Sciences (NCATS).
HP1b chromo inh = inhibitors of HP1-beta chromodomain binding to methylated histone tails; Potency, µM (series often up to 114 µM), without a hit: at the top dose activity change, negative = inhibition, actives largely listed as inhibitors; P83916; AID 540317; 0.56% of 390,000 active; AlphaScreen HP1-beta / biotin-H3K9me3 peptide binding; also: nearly all actives have a fitted effect of over 70% in size
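HP1-beta protein (50 nM final) preincubated 30 min at room temperature with biotinylated H3(1-18)K9me3 peptide (50 nM) in PBS pH 7.4, 0.01% Tween-20, then compound added for 30 min. AlphaScreen streptavidin donor/nickel chelate acceptor beads (10 ug/mL final), 30 min dark, luminescence read.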
BAZ2B block = BAZ2B (human) inhibition. 4.4% of 360,000 active. Potency, µM (titrated, usually from 114 µM), inactives show at the top dose activity change, negative = inhibition, most hits filed as inhibitors. AlphaScreen BAZ2B-H3K14Ac peptide displacement; also: % is scaled to controls: 0 for no effect and ±100 for the full control effect; nearly all actives have a fitted effect of over 60% in size
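Protein-peptide AlphaScreen: BAZ2B 50 nM, b-H3K14Ac 50 nM, 1x PBS pH 7.4 + 0.01% Tween-20. Preincubation 30 min RT; cpd 30 min RT (top 110 uM); beads 20 min RT, light-protected.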
G9a inh = G9a (human) methyltransferase inhibition; G9a H3K9 monomethylation, AlphaScreen, 2 h; Potency, µM (titrated, usually from 102 µM), for the others: at the top dose activity, negative = inhibition, actives largely listed as inhibitors; 8.8% of 350,000 active; also: % is scaled to controls: 0 for no effect and ±100 for the full control effect; nearly all actives have a fitted effect of over 75% in size
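AlphaScreen detection with an anti-monomethyl H3K9 antibody quantified product after a 2 h room-temperature reaction containing 500 nM biotinylated H3K9 peptide, 20 µM SAM and 20 nM enzyme, which had been preincubated 15 min with compound.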
JMJD2A Tudor inh = blocks the human JMJD2A Tudor domain | O75164 | AlphaScreen JMJD2A-Tudor / H3K4me3 peptide binding | Potency, µM (doses to about 114 µM), inactives show at the highest dose activity change, negative = inhibition, most hits filed as inhibitors | 4.4% of 390,000 active; also: % is scaled to controls: 0 for no effect and ±100 for the full control effect; nearly all actives have a fitted effect of over 50% in size
Sfp inh = inhibitors of Bacillus subtilis Sfp phosphopantetheinyl transferase; Q9F4F7; Biochemical Sfp PPTase activity, qHTS; Potency, µM, for the others: largest response in the series, negative = inhibition, most hits filed as inhibitors; 3.5% of 310,000 active; AID 1490;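 also: the enzyme is Sfp with the accession as filed and its product quenches rhodamine fluorescence; 0% = enzyme reaction without inhibitor and -100% = no enzyme wells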
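Step 1, compound plus 15 nM Sfp-PPTase, 15 min, room temperature. Step 2, add rhodamine-CoA (5 uM) and BHQ-2-YbbR (12.5 uM). Step 3, read 525/598 nm fluorescence at 0 and 30 min.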
An asterisk follows results filed as active; ? = inconclusive; · = no result shown; ! = not active in a repeat; [ ] = dose if it differs, or a comment. Hits are enriched below; roughly 12% of the tested compounds scored in any of these assays. Calls follow the shape of the dose curve; as a rule, active = well fitted curve in the direction sought with a large enough effect; inconclusive = small, poorly fitted or top-dose-only effect, or another doubt; inactive = no such curve, though single readings can be large; an effect the other way counts as inactive or inconclusive. Potency is read from the fitted curve at half-maximal effect.

SMILES	HP1b chromo inh	BAZ2B block	G9a inh	JMJD2A Tudor inh	Sfp inh
O=C(Nc1ccc(S(=O)(=O)Nc2ncccn2)cc1)C1=COCCO1	34%	-6%	32µM*	-22%	·
COc1ccc(N2C(=O)CC(c3ccc([N+](=O)[O-])cc3)C2=O)cc1 (configuration not stated)	37%	-2%	?	-2%	16%
O=[N+]([O-])c1c(NCCCO)cc(Sc2ccc(Cl)cc2)c2nonc12	22%	-4%	?	-25%	-20%
CCOc1ccc(N2CC(c3nc4ccccc4n3CCCOc3ccccc3)CC2=O)cc1 (configuration not stated)	38%	-20%	-19%[59 µM]	-21%	·
O=C(Nc1nc(-c2ccc3c(c2)OCCO3)cs1)C1CCCC1	20%	?	45µM*	?	5%
CCOC(=O)c1ccc(NC(=O)CCCN2C(=O)NC3(CCCC3)C2=O)cc1	31%	10%	-9%[2.33 µM]	-7%	·
CC[n+]1c(S(=O)(=O)[O-])ccc2ccc(C)cc21	39%	1%	-12%[59 µM]	-6%	17%
Cc1cccc(N=Nc2c(C)nn(-c3ccccc3)c2N)c1C	?	18µM*	10µM*	25µM*	-7%
O=C1C=C(NCCO)C(=O)c2cnccc21	·	·	·	·	-1%
CC(C)Sc1nnc2c3ccccc3n(C)c2n1	39%	·	·	-18%	·
O=C(NO)c1ccccc1O	53%	?	2µM*	-25%	-5%
CCOC(=O)c1ccc(Nc2ncccc2[N+](=O)[O-])cc1	?	7.9µM*	·	?	-3%
COC(=O)c1ccc(NC(=S)N2CCC(C(N)=O)CC2)cc1	22%	4%	?	-13%[57.1 µM]	32µM*
Cc1ccc2c(=O)cc(C(=O)Nc3nnc(CC(C)C)s3)oc2c1C	49%	-2%	-28%[59 µM]	-22%	·
CCOC(=O)c1c(/N=C/c2cc([N+](=O)[O-])ccc2O)sc(C)c1C	30%	?	?	-10%	40µM*
CSc1ccccc1NC(=O)c1cc2ncc(Br)cn2n1	-10%	56µM*	35µM*	?	?
CCOc1cccc(-c2nnc3sc(-c4cc(OC)c(OC)c(OC)c4)nn23)c1	14%	10%	79µM*	-17%	-12%
Cc1ccc(-n2c(Cc3cccn3C)nnc2SCC(=O)NCc2ccc3c(c2)OCO3)cc1	-6%	50µM*	?	?	1%
CN(CC(=O)Nc1ccc(C#N)cc1)CC(=O)Nc1ccc(N2CCOCC2)cc1	-7%	11%	?	40µM*	4%
CC(C)c1ccc(NC(=O)CN(C)S(=O)(=O)c2ccc3c(c2)n(C)c(=O)c(=O)n3C)cc1	36%	2%	6%[59 µM]	0%	·
Cc1cc(C)nc(SCC(=O)Nc2ccc(N3CCOCC3)cc2)n1	51%	-5%	11µM*	-8%	6%
COc1ccccc1-c1cc(NCc2ccccc2)ncn1	·	·	3%[0.501 µM]	·	-5%
COC(=O)Nc1ccc(S(=O)(=O)N2CCCCC2)cc1	20%	-5%	14%	8%	11%
C=CCc1ccc(OCC(O)CO)c(OC)c1 (configuration not stated)	20%	-4%	?	-3%	11%
O=C(CN1C(=O)/C(=C/c2c(F)cccc2Cl)Oc2ccccc21)NCc1ccco1	·	-2%	-10%	·	40µM*
SMILES	HP1b chromo inh	BAZ2B block	G9a inh	JMJD2A Tudor inh	Sfp inh
CN(C)S(=O)(=O)c1ccc2c(c1)N(CC(=O)N1CCC(C(N)=O)CC1)CCS2	12%[57 µM]	-1%	0%[59 µM]	-15%	·
Cc1ccc(S(=O)(=O)c2cc(Nc3ccccc3)ccc2O)cc1	-11%	50µM*	17%[2.33 µM]	?	·
Cc1ccc(CNC(=S)Nc2cc(C(=O)O)ccc2C)cc1	0%	11%	-33%	-11%	-11%
COc1cc(-c2noc(C)c2C#CC2(N)CCCCC2)cc(OC)c1OC	24%	?	14µM*	-24%	-14%
CC1OC(CC(=O)O)CC2=C1C(=O)c1c(O)cccc1C2=O (configuration not stated)	?	·	·	56µM*	·
Cc1sc2nc(CSCC(=O)N(C)CC(=O)Nc3ccc(F)cc3)[nH]c(=O)c2c1C	17%	-11%	50µM*	-19%	·
Clc1cccc(-c2nnc(SC/C=C/c3ccccc3)n2Cc2ccco2)c1	43%	4%	-29%[59 µM]	-8%	7%
O=C(Nc1cccc(-c2cn3c(n2)SCC3)c1)c1ccc2c(c1)OCO2	-31%	?	45µM*	?	15%
O=C1CCCC/C1=C/Nc1ccc2c(c1)OCO2	-4%	?	35µM*	-14%	?
N#Cc1nc(Nc2ccc(Br)cc2)nc(NC2CCCC2)n1	·	·	·	-14%	·
COc1ccc(CNC(=O)C(C#N)c2nc3ccccc3nc2N2CCCC2)cc1 (configuration not stated)	19%	-8%	-1%[59 µM]	-9%	0%
Cc1cccc(-n2cc(CN(C)Cc3nccn3C)c(-c3cccc(F)c3)n2)c1	?	?	16µM*	40µM*	1%
N#Cc1cccc(-c2cncnc2NCc2cccnc2)c1	·	·	13%[0.501 µM]	·	-2%
Cc1ccc(S(=O)(=O)N(CC(=O)NCc2ccco2)C2CCCCC2)cc1	9%	-34%	?	-23%	-15%
Cc1cc(C(=O)OCC(=O)N2c3ccccc3CC2C)c(C)o1 (configuration not stated)	-2%	-31%	11µM*	-20%	0%
Cc1ncc2c(n1)-c1cc(F)ccc1SC2	43%	20%	31%	6%	7%
COc1ccc(Cn2c(=O)c3oc4ccccc4c3n(Cc3cccc(C)c3)c2=O)cc1	26%	-9%	-6%[59 µM]	-7%	·
O=C(NC1CCCc2ccccc21)c1cc(Cl)ccn1 (configuration not stated)	3%	2%	25µM*	30%	-27%
C#CCOCCOCCOCCNc1nc(N2CCN(C(=O)C(Cc3cc4ccccc4[nH]3)n3cc(C(N)C(C)CC)nn3)CC2)nc(N2CCN(C(=O)C(Cc3cc4ccccc4[nH]3)n3cc(C(N)C(C)CC)nn3)CC2)n1 (configuration not stated)	?	28µM*	-103%[59 µM]	28µM*	18µM*
CCCc1cc(C(=O)Nc2sc(C)c(C)c2C(=O)OCC)no1	7%	-1%	10µM*	-14%	16µM*
O=C1C(Cl)=C(Nc2ccc(O)cc2)C(=O)c2ccccc21	?	?	11µM*	?	-22%
CN(CCCN1CCOCC1)C(=O)c1cc(COc2cccc(C(F)(F)F)c2)on1	28%	-3%	·	-12%	2%
